Source: PubChem BioAssay
Activity calls are given as the source filed them.

Experiments:
[1] = tested on: Plasmodium falciparum Sir2 (PF13_0152, Sir2A); test: pfSir2 binders on small-molecule microarrays, primary screen, biochemical, small-molecule microarray, 635 nm fluorescence (AID 1098); details: small-molecule microarray binding, fluorescence 635 nm; higher = more signal;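 note: score merges spot fluorescence intensity with its signal-to-noise ratio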
[2] = small-molecule microarray binders of probe aDKK1, primary screen, biochemical, biotinylated probe, 635/667 nm fluorescence (AID 1099); details: higher = more signal;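 note: score merges 667nm spot fluorescence with signal to noise across triplicate slides; reference of the scale not given here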
[3] = small-molecule microarray binders of probe aCHRDL2, primary screen, biochemical, biotinylated probe, 635/667 nm fluorescence (AID 1100); details: higher = more signal
[4] = splicing luciferase reporter signal modulators, primary screen, spliceosome inhibition project, cell-based, HEK293, splice +/- reporter (AID 1101); details: luminescence, 24 h, higher = more signal, called active from +8 up or from −8 down;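 note: HEK293 cells carrying a splicing-competent luciferase reporter gene; test concentration not given here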
[5] = target: Fibroblast growth factor 10 (Homo sapiens) (UniProt O15520); test: FGF10 binders on small-molecule microarrays, primary screen, biochemical, small-molecule microarray, 635 nm fluorescence (AID 1102); details: FGF10 binding, fluorescence 635 nm, higher = more signal
Fibroblast growth factor 10 (Homo sapiens), sequence (O15520 whole entry, looked up): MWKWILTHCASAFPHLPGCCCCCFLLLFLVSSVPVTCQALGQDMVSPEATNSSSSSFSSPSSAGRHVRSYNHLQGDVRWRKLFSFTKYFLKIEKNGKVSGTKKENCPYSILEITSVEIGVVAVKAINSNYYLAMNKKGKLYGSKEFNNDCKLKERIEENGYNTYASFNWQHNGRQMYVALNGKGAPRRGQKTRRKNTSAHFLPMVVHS

[6] = tested on: glycogen synthase kinase-3 (GSK3A per assay name; protocol says GSK3B); test: GSK3 binders on small-molecule microarrays, primary screen, biochemical, small-molecule microarray, 635 nm fluorescence, GSK3A (AID 1103); details: small-molecule microarray binding, fluorescence 635 nm; higher = more signal; note: the record names both GSK3A and GSK3B
[7] = target: Epidermal growth factor receptor (Homo sapiens) (UniProt P00533); test: EGFR binders on small-molecule microarrays, primary screen, biochemical, small-molecule microarray, 635 nm fluorescence (AID 1104); details: EGFR binding, higher = more signal;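 note: score merges 667 nm emission intensity with spot signal to noise over triplicate slides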
Epidermal growth factor receptor (Homo sapiens), sequence (P00533 whole entry, looked up): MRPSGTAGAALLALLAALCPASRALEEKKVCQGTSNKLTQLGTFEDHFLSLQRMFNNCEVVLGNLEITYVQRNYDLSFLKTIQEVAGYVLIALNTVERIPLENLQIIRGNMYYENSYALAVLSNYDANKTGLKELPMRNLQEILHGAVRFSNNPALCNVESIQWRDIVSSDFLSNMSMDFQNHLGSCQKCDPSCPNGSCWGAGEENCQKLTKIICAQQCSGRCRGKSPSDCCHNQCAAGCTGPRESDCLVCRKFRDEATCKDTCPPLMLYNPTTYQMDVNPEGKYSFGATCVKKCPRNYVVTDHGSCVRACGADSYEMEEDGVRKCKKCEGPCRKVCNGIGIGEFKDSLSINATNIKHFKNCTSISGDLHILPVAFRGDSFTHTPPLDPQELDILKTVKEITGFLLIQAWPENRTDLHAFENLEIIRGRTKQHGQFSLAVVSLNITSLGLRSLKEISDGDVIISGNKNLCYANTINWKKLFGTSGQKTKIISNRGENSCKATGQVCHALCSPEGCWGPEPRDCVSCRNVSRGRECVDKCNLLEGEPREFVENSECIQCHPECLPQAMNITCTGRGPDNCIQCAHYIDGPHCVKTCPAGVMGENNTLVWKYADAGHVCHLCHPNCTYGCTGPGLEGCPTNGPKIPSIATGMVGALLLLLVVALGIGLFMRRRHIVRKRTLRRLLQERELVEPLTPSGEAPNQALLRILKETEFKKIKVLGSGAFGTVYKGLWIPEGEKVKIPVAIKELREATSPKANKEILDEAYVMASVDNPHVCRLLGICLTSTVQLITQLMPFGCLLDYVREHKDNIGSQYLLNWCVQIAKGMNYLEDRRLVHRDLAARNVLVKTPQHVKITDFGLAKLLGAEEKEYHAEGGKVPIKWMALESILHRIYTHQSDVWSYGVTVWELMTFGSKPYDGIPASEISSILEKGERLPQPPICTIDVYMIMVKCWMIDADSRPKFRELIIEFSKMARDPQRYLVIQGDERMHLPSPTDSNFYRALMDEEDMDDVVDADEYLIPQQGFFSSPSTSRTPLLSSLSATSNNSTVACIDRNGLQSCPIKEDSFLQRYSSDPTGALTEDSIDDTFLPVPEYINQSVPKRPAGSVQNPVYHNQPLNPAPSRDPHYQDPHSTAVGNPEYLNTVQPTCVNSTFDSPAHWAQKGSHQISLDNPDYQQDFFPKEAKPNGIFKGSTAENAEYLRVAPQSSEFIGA

[8] = target: Follistatin-related protein 3 (Homo sapiens) (UniProt O95633); test: FSTL3 binders on small-molecule microarrays, primary screen, biochemical, small-molecule microarray, 635 nm fluorescence (AID 1105); details: FSTL3 binding, higher = more signal;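 note: score merges emission near 667 nm and signal to noise per printed spot across three slides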
Follistatin-related protein 3 (Homo sapiens), sequence (O95633 whole entry, looked up): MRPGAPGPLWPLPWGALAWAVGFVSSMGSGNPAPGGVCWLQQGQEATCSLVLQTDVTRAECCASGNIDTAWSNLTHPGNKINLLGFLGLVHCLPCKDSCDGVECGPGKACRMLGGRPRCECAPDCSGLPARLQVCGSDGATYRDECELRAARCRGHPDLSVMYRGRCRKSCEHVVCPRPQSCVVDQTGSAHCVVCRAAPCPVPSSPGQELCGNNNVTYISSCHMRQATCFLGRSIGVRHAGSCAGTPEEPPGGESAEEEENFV

[9] = target: Dickkopf-related protein 1 (Homo sapiens) (UniProt O94907); test: DKK1 binders on small-molecule microarrays, primary screen, biochemical, small-molecule microarray, 635 nm fluorescence scan (AID 1106); details: DKK1 binding, higher = more signal;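 note: score merges emission near 667 nm with signal to noise over three replicate slides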
Dickkopf-related protein 1 (Homo sapiens), sequence (O94907 whole entry, looked up): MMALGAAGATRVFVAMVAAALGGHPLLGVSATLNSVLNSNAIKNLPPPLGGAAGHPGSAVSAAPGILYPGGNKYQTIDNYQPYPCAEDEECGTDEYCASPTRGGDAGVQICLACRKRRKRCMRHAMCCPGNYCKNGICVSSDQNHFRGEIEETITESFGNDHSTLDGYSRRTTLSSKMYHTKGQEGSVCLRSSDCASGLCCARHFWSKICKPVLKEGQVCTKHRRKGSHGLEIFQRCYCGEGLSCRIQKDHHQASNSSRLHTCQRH

[10] = tested on: Inhibin beta A chain (activin A); test: INHBA (activin A) binders on microarrays, primary screen, biochemical, small-molecule microarray, 635 nm fluorescence scan (AID 1107); details: small-molecule microarray binding, higher = more signal;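 note: mouse activin A protein probed at 4.33 µg/mL on printed slides; score merges bound-protein fluorescence near 667 nm with spot signal-to-noise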

| SMILES | composite z-score [1] | composite z-score [2] | composite z-score [3] | z-score [4] | composite z-score [5] | composite z-score [6] | composite z-score [7] | composite z-score [8] | composite z-score [9] | composite z-score [10] |
| --- | --- | --- | --- | --- | --- | --- | --- | --- | --- | --- |
| COCCOC(=O)N1C(=O)[C@@]2(c3cc(C#Cc4ccc(OC)cc4)ccc31)[C@H](c1ccc(O)cc1)N1[C@H](c3ccccc3)[C@H](c3ccccc3)OC(=O)[C@H]1[C@@H]2C(=O)NC[C@H](O)c1ccccc1 | 1.47 | -0.0755 | -0.378 | -1.68 (inactive) | 1.42 | 1.31 | 0.769 | 1.4 | 0.811 | 0.113 |
| CC(C)C[C@H]1NC(=O)[C@@]23C(=O)N[C@@H](Cc4ccccc4)C2[C@H](C)[C@@]2(C)O[C@H]2C3/C=C/C/C=C\CNC(=O)[C@H](Cc2ccccc2)NC1=O (stereo not given in full) | 0.777 | -0.283 | -0.471 | 0.000958 (inactive) | 0.903 | 0.47 | 0.447 | 0.816 | 0.599 | 0.867 |
| O=C1C2C=CC(C(O)C3CCCCC3)N(Nc3ccc([N+](=O)[O-])cc3)C2C(=O)N1c1ccccc1 (stereo not given) | 1.26 | -0.236 | 0.783 | -1.04 (inactive) | -0.901 | 1.31 | -1.54 | -0.677 | -1.49 | -1.28 |
| COc1ccc([Si](C)(C)[C@H]2[C@H](CC(=O)N3Cc4ccccc4C[C@H]3CO)O[C@@]3(C(=O)N(Cc4ccc(N5CCC5=O)cc4)c4ccccc43)[C@@H]2C)cc1 | 1.21 | -0.283 | 0.51 | -0.315 (inactive) | 1.15 | 0.972 | 1.11 | 1.44 | 1 | 1.28 |
| COC(=O)C=C(CC(O)c1cccc(Cl)c1)OC (stereo not given) | -0.02 | 1.5 | 0.48 | -1.12 (inactive) | 0.182 | -0.134 | -0.485 | -0.374 | -0.186 | 1.14 |
| C#CCN(Cc1ccccc1Br)C(/C=C/c1ccccc1)CO (stereo not given) | -0.877 | -0.23 | 0.326 | -1.03 (inactive) | 0.168 | -0.398 | -0.153 | -0.649 | -0.0455 | 0.904 |
| C=CCC(OC(C)=O)[C@@H]1[C@@H](N(Cc2ccc(-c3cccc(C(F)(F)F)c3)o2)C(=O)c2ccc(-c3ccccc3)cc2)c2cc(OCCCO)ccc2N1C(=O)c1ccc(-c2ccccc2)cc1 (stereo not given in full) | -0.285 | 0.31 | 0.543 | 0.196 (inactive) | 0.269 | -0.754 | -0.327 | 0.104 | -0.0545 | 1.32 |
| CCOC(=O)C[C@H]1[C@H](OC(=O)c2cc3ccccc3oc2=O)[C@@H](NC(=O)C2CCCCC2)c2cc(OCCCO)ccc2N1C(=O)c1ccccc1 | 0.784 | -0.23 | -0.377 | -1.45 (inactive) | 0.995 | 0.692 | 0.593 | 0.708 | 0.5 | 0.707 |
| CN(C)C(=O)[C@@]1(Cc2ccccc2)N=C(c2ccc(OCCCO)cc2)O[C@H]1c1ccccc1N=[N+]=[N-] | 1.36 | 0.898 | 0.914 | -1.26 (inactive) | 1.36 | 1.26 | 0.189 | 0.843 | -0.237 | 0.994 |
| COc1ccc([Si](C)(C)[C@@H]2[C@@H](CC(=O)N3Cc4ccccc4C[C@H]3CO)O[C@]3(C(=O)N(C)c4c(Br)cc(C)cc43)[C@H]2C)cc1 | 0.859 | -0.0347 | -0.311 | -2.12 (inactive) | 1.33 | 0.954 | 0.968 | 1.08 | 0.685 | 1.13 |
| CCCCCN1CC=CC23O[C@@H]4/C=C\CCCOC(=O)C4[C@H]2C(=O)N(CCCO)[C@@H]3C1=O (stereo not given in full) | 0.93 | -0.175 | 0.062 | 0.308 (inactive) | 0.0154 | 1.06 | -0.346 | -0.352 | -0.663 | 1.41 |
| CN(C)CCCNC(=O)[C@@]1(c2ccc([N+](=O)[O-])cc2)CC(=O)N(C2CCCCC2)[C@@H]1c1ccc(CO)cc1 | 0.762 | 0.0157 | 0.759 | 0.315 (inactive) | -0.105 | -0.148 | -0.364 | 0.156 | -0.236 | 1.27 |
| C=C(/C(=C/C[C@@H](OC(C)=O)c1ccc(OCCO)cc1)c1cnc2ccccc2c1)C(C)C | 1.2 | -0.229 | 0.0459 | -0.837 (inactive) | 0.528 | -0.0912 | -0.103 | 0.77 | 0.218 | 1.5 |
| COC(=O)[C@@]1(Cc2ccc(F)cc2)[C@@H]2[C@@H](CC(=O)[C@H]2CC(=O)C(=O)N(C)C)CN1C(=O)c1ccccc1 | 0.532 | 1.21 | 1.19 | -0.191 (inactive) | 0.849 | 1.09 | 0.251 | 1.32 | -0.598 | 0.793 |
| C=C(CCCC)C(=O)CC[C@@H](OC(=O)c1cccnc1)c1ccc(CO)o1 | 1.15 | 0.0013 | -0.269 | 0.08 (inactive) | 1.21 | 0.958 | 0.641 | 0.916 | 0.576 | 1.3 |
| CN1C(=O)C2C=CC(C(O)C3CC=CCC3)N(NC(=O)OC(C)(C)C)C2C1=O (stereo not given) | 0.701 | 0.0347 | 0.16 | 1.61 (inactive) | 0.796 | 1.12 | 0.933 | 1.23 | 0.347 | 1.03 |
